The supplement of paper PMC6555819

What follows are sequences tested on PXR homodimer (NR concentration 270 nM) (assay: PBM binding z-score (relative to random genomic background probes); higher = stronger binding; sequences stand for … in GC…GCGATTGACAGCGTAGAATGAAGG).
Summary of the method: (§1)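 Probes were double-stranded and carried 34-nt variable regions with direct-repeat seeds, single-nucleotide variants, half-site ablations and random human genomic background sequences, printed on custom Agilent 4×180K protein-binding microarrays. Arrays were incubated 1 h with ligand-free nuclear receptor dimers in PBS pH 7.4, 2% milk, 0.02% Triton X-100, 1 mM DTT, 0.2 mg/mL BSA and 0.4 mg/ml salmon testes DNA. Antibodies against each partner (one per run) detected binding, and scanned fluorescence was regression-normalized. Binding z-scores use the random background probes as reference.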

Point of comparison: GCTAGTTGGTAAGTAAAAGGTCACACACCGGTCG, PBM binding z-score 1.13. Against it:
- AGTCAAAGTTAACTAGGTAACGTAAGATTCAGCT — lower, -0.0667
- TCTTGTAGATCAAGCAGGTTAAGACAGCCTGAGT — lower, 0.135
- CGAACTAGGTCATTGACAGGACAGTGAGTAGTAA — lower, 0.241
- TCTTGTAGATCAATAGAGGTCAAGAAAGTGCGCT — higher, 1.38
- ACTAACAGGCCAAGTTTGGGTCACTCAAACAAAG — lower, -0.269
- TCTATTAGTTGAAGGGCAAACGACGAGTCCGTTT — lower, 1.12
- GCTAGGTGGTCAGTAAAAGGTCACACACCGGTCG — higher, 1.22
- ATCTCTAGGTAACAAGTACAGTGAAAGAGAGGAC — lower, 0.657
- ATCTCTAGGTAAAAGCTCAGTGAATCCCGAGGAT — lower, -0.475
- TTACCAAGGTGCAGGTCGTTGATCCCTCTGTAGA — lower, 0.135
- AGACTGAGGTTATACGTAGATCAGGGAAGAAAGT — lower, 0.133
- CAAACTAGGTCAGAGGTCAAAGTCGAGCCAACCA — higher, 2.49
- GCGCGGAGGACAAGGTCAGAGCTTTGTCCGTAGA — lower, -0.325
- TCTCGGAGGACACGAAAGGTCAGGGCTCGACATC — lower, 0.147
- TATGCAGGGTCAAAGGCCAGAGTACGAATGTCGA — lower, -0.344
- CCTAATGGGCCAAGGTCATTGATCAGTCAAAGCA — higher, 1.87
- AGAACGAGGGCACGCGGAGTTGATAGCAGAGTAG — lower, -0.14

The sequences below were run on RARa:RXR (NR concentration 270 nM, RXRa partner concentration 90 nM) in the same assay as above.
Summary of the method: as §1

Point of comparison: ATATGTAGGTTATGGGGTCATTCAGTTTGCGCAT, PBM binding z-score 6.45. Against it:
- CCTTACGGGTCACTCCAGGTTATAGCATCGGAGT — lower, 3.49
- TTGCCTAGGTCATGGGCCAGTATACCACGCGAAC — lower, 2.8
- TCTTGTAGATCAATGGTTAAGAAAGCCGAAGCCT — lower, 0.142
- CCGACTGGGGCATAAGGTTACCCTAAGCCAGCCC — lower, 1.1
- CCTTACTGGTCACTCCAGGTTATAGCATCGGAGT — lower, 0.883
- ATCTCTAGGTCACCAAGTTCAGTGAATGCCGAAC — lower, 3.92
- AGAACGAGGGCAATGAGTTGTTAGCACGGGTGGC — lower, 0.0367
- GCTGCTACGTCAGGTTGGTCAGCTAACGGGTACG — lower, -0.51
- TAGCCTAGGTCAGACCGGGCCAGTATACGCTATA — lower, 1.14
- CCGAGTAGGTTATGGGGCACTCAGGCAACGGTGA — lower, 0.214
- GCTTACGGGTCAAAGGTGATAGCATGAATAGAAT — higher, 6.93
- CCTACTGGGCCAAACAGGTCATTGATGCCGATAA — lower, 1.71
- ATCGAAAGGTCGTGAGGTTAGTATACAGAAAGGC — lower, 4.8
- GCGACTGGGGCAAAGCAGGTTTCCATAAGGTTGG — lower, -0.165
- CCTACTAGGCCAAAAAGGTCATTGATGCCGATAA — lower, 5
- GCTGCTAGGTCAACTGTTGGTCAGCTAAAGCTCG — lower, 2.9
- AGAACGAGGGCACGTTGAGTTGATAGCAGAGTAG — lower, 0.629
- CGTCCAGGGTCAAAGGTCAGTGAAGAGATGACGG — higher, 8.37
- ATCACTAGGTAAAAGTTCAGTGAATCCCGAGGAT — lower, 1.9
- CCAGATAGGTGAGAAGGTAACTCAGCCTCGATTA — lower, 0.307
- ACTATTAGTTAACTTAGGGCAACCGATACGACGC — lower, 0.582
- AGTCAAAGTTAACTAGGTAACGTAAGATTCAGCT — lower, 0.226
- TCTTGTAGATCAAGCAGGTTAAGACAGCCTGAGT — lower, 0.668
- GCTAGTTGGTAAGTAAAAGGTCACACACCGGTCG — lower, 6.32
- CGAACTAGGTCATTGACAGGACAGTGAGTAGTAA — lower, 2.09
- TCTTGTAGATCAATAGAGGTCAAGAAAGTGCGCT — lower, 4.29
- ACTAACAGGCCAAGTTTGGGTCACTCAAACAAAG — lower, 1.75
- TCTATTAGTTGAAGGGCAAACGACGAGTCCGTTT — lower, 1.22
- GCTAGGTGGTCAGTAAAAGGTCACACACCGGTCG — lower, 5.97
- ATCTCTAGGTAACAAGTACAGTGAAAGAGAGGAC — lower, 0.485
- ATCTCTAGGTAAAAGCTCAGTGAATCCCGAGGAT — lower, -0.548
- TTACCAAGGTGCAGGTCGTTGATCCCTCTGTAGA — lower, 0.7
- AGACTGAGGTTATACGTAGATCAGGGAAGAAAGT — lower, 1.68
- CAAACTAGGTCAGAGGTCAAAGTCGAGCCAACCA — higher, 8.36
- GCGCGGAGGACAAGGTCAGAGCTTTGTCCGTAGA — lower, 2.13
- TCTCGGAGGACACGAAAGGTCAGGGCTCGACATC — lower, 4.93
- TATGCAGGGTCAAAGGCCAGAGTACGAATGTCGA — lower, 6.18
- CCTAATGGGCCAAGGTCATTGATCAGTCAAAGCA — lower, 3.77
- AGAACGAGGGCACGCGGAGTTGATAGCAGAGTAG — lower, 1.12

Each sequence was assayed on RARa homodimer (NR concentration 270 nM) in the same assay as above.
Summary of the method: as §1

Point of comparison: AGTCAAAGTTAACTAGGTAACGTAAGATTCAGCT, PBM binding z-score 0.167. Against it:
- CCTTACGGGTCACTCCAGGTTATAGCATCGGAGT — higher, 0.27
- TTGCCTAGGTCATGGGCCAGTATACCACGCGAAC — lower, -0.254
- TCTTGTAGATCAATGGTTAAGAAAGCCGAAGCCT — higher, 0.324
- CCGACTGGGGCATAAGGTTACCCTAAGCCAGCCC — lower, -0.511
- CCTTACTGGTCACTCCAGGTTATAGCATCGGAGT — higher, 1.05
- ATCTCTAGGTCACCAAGTTCAGTGAATGCCGAAC — higher, 2.64
- AGAACGAGGGCAATGAGTTGTTAGCACGGGTGGC — lower, -0.253
- GCTGCTACGTCAGGTTGGTCAGCTAACGGGTACG — lower, -1.16
- TAGCCTAGGTCAGACCGGGCCAGTATACGCTATA — lower, -1.16
- CCGAGTAGGTTATGGGGCACTCAGGCAACGGTGA — lower, -0.134
- GCTTACGGGTCAAAGGTGATAGCATGAATAGAAT — higher, 0.406
- CCTACTGGGCCAAACAGGTCATTGATGCCGATAA — lower, 0.102
- ATATGTAGGTTATGGGGTCATTCAGTTTGCGCAT — higher, 2.37
- ATCGAAAGGTCGTGAGGTTAGTATACAGAAAGGC — higher, 1.16
- GCGACTGGGGCAAAGCAGGTTTCCATAAGGTTGG — lower, -0.557
- CCTACTAGGCCAAAAAGGTCATTGATGCCGATAA — higher, 1.4
- GCTGCTAGGTCAACTGTTGGTCAGCTAAAGCTCG — lower, -0.53
- AGAACGAGGGCACGTTGAGTTGATAGCAGAGTAG — lower, -0.287
- CGTCCAGGGTCAAAGGTCAGTGAAGAGATGACGG — higher, 1.58
- ATCACTAGGTAAAAGTTCAGTGAATCCCGAGGAT — higher, 1.02
- CCAGATAGGTGAGAAGGTAACTCAGCCTCGATTA — higher, 0.419
- ACTATTAGTTAACTTAGGGCAACCGATACGACGC — higher, 0.421
- TCTTGTAGATCAAGCAGGTTAAGACAGCCTGAGT — lower, -0.0996
- GCTAGTTGGTAAGTAAAAGGTCACACACCGGTCG — higher, 2.74
- CGAACTAGGTCATTGACAGGACAGTGAGTAGTAA — higher, 0.277
- TCTTGTAGATCAATAGAGGTCAAGAAAGTGCGCT — higher, 0.852
- ACTAACAGGCCAAGTTTGGGTCACTCAAACAAAG — lower, -0.388
- TCTATTAGTTGAAGGGCAAACGACGAGTCCGTTT — higher, 1.02
- GCTAGGTGGTCAGTAAAAGGTCACACACCGGTCG — higher, 2.31
- ATCTCTAGGTAACAAGTACAGTGAAAGAGAGGAC — higher, 1.28
- ATCTCTAGGTAAAAGCTCAGTGAATCCCGAGGAT — higher, 0.418
- TTACCAAGGTGCAGGTCGTTGATCCCTCTGTAGA — lower, -0.516
- AGACTGAGGTTATACGTAGATCAGGGAAGAAAGT — lower, 0.064
- CAAACTAGGTCAGAGGTCAAAGTCGAGCCAACCA — higher, 2.29
- GCGCGGAGGACAAGGTCAGAGCTTTGTCCGTAGA — lower, -1.01
- TCTCGGAGGACACGAAAGGTCAGGGCTCGACATC — higher, 0.454
- TATGCAGGGTCAAAGGCCAGAGTACGAATGTCGA — lower, -0.114
- CCTAATGGGCCAAGGTCATTGATCAGTCAAAGCA — higher, 0.774
- AGAACGAGGGCACGCGGAGTTGATAGCAGAGTAG — lower, -0.653
